The source of these data is PubChem BioAssay (EPA / NIEHS).

Records with an inconclusive call do not appear. Active and inactive are the calls of the source. How the source made its calls, unless noted: active means hit-call score of the fitted dose curve at least 0.9, where 1 is the maximum; inactive means score below 0.9.

The nature of assay [1]: ATG_RORE_CIS: Attagene CIS-FACTORIAL HepG2 Assay for human RAR-related Orphan Receptor Element (RORE) (AID 2282959). The following applies: HepG2 Attagene cis-factorial RORE reporter, mRNA; actives raise or lower the signal. The method, boiled down: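 HepG2 cells carrying transiently transfected cis-regulated reporter units; RORE-driven reporter mRNA quantified 24 h post-dosing by RT-PCR, 6-FAM primer extension, HpaI digestion and capillary electrophoresis. Bidirectional fit versus DMSO.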

In assay [2] the target is Transcription factor Sp1 (Homo sapiens) (UniProt P08047). As to the kind of experiment: ATG_Sp1_CIS: Attagene CIS-FACTORIAL HepG2 Assay for human Specificity Protein 1 (Sp1) (AID 2282961). The conditions noted are these: HepG2 Sp1 cis-reporter transcription, actives raise or lower the signal. The method, boiled down:
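HepG2 cells transiently transfected with multiplexed cis-regulated reporter constructs, chemical exposure 24 h. Reporter mRNA quantified by RT-PCR with capillary electrophoresis; bidirectional fit relative to DMSO.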

Assay [3] can be described thus: ATG_SREBP_CIS: Attagene CIS-FACTORIAL HepG2 Assay for human Sterol Regulatory Element Binding (SREBP) (AID 2282962). The conditions noted are these: HepG2 Attagene cis-factorial SREBP reporter, mRNA; actives raise or lower the signal. The method, boiled down:
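HepG2 cells transiently transfected with multiplexed cis-promoter reporter units sensing endogenous transcription factors; reporter mRNA measured 24 h after dosing by RT-PCR, 6-FAM labeling, HpaI digestion and capillary electrophoresis. Bidirectional fit versus DMSO.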

Assay [4] addresses Signal transducer and activator of transcription 3 (Homo sapiens) (UniProt P40763). Kind of assay: ATG_STAT3_CIS: Attagene CIS-FACTORIAL HepG2 Assay for human Signal Transducer and Activator of Transcription 3 (STAT3) (AID 2282963). The conditions noted are these: HepG2, Attagene cis-factorial STAT3 reporter transcription; actives raise or lower the signal. The method, boiled down: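 Transcript-level reporter assay. HepG2 transient MRTU transfection, 24 h exposure, fluorescence detection after RT-PCR and CE; DMSO baseline.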

A short description of assay [5]: ATG_TA_CIS: Attagene CIS-FACTORIAL HepG2 Assay for human TA Basal Promoter (AID 2282964). The following applies: HepG2 Attagene CIS-factorial TA basal promoter reporter; actives raise or lower the signal. In a few lines:
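Fluorescence from labelled RT-PCR reporter fragments, separated by capillary electrophoresis, gives the signal. Cells: HepG2 transiently carrying multiple reporter units, 24 h chemical dosing. Gain or loss relative to DMSO.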

A short description of assay [6]: ATG_TCF_b_cat_CIS: Attagene CIS-FACTORIAL HepG2 Assay for human T-Cell-Factor with beta-catenin (TCF/b-cat) (AID 2282965). The conditions noted are these: HepG2 TCF/beta-catenin cis-reporter transcription, actives raise or lower the signal. In a few lines:
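Using capillary electrophoresis as the read-out, labelled reporter cDNA fragments from transiently transfected HepG2 were sized and quantified. Exposure lasted 24 hours; activity in either direction was referenced to DMSO.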

Assay [7] can be described thus: ATG_TAL_CIS: Attagene CIS-FACTORIAL HepG2 Assay for human TAL Basal Promoter (AID 2282966).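 Further: background control endpoint measuring basal TAL promoter reporter mRNA not a specific factor.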 The following applies: HepG2 Attagene cis-factorial TAL promoter reporter; actives raise or lower the signal. In a few lines: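 In this cell-based multiplex, HepG2 liver cells bearing cis-promoter reporter constructs are dosed for 24 hours. Total RNA is reverse-transcribed and amplified, labelled fragments are sized by capillary electrophoresis, and signal changes are fitted bidirectionally versus DMSO.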

A short description of assay [8]: ATG_TGFb_CIS: Attagene CIS-FACTORIAL HepG2 Assay for human Transforming Growth Factor (TGF) (AID 2282967). The following applies: HepG2 Attagene CIS TGFb reporter, mRNA transcription; actives raise or lower the signal. The method, boiled down: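 Bidirectional fitting relative to DMSO gave the endpoint. Underlying data: reporter mRNA from HepG2 cells carrying transiently transfected cis-regulated reporter constructs, harvested 24 h after dosing and analyzed by RT-PCR and capillary electrophoresis.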

Assay [9] can be described thus: ATG_VDRE_CIS: Attagene CIS-FACTORIAL HepG2 Assay for human Vitamin D Receptor Element (VDRE) (AID 2282968). The following applies: HepG2 VDRE cis-reporter transcription, actives raise or lower the signal. In a few lines:
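RT-PCR/CE readout of reporter mRNA; HepG2, transient transfection, 24 h dosing; DMSO baseline; bidirectional analysis.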

In assay [10] the target is Nuclear receptor subfamily 1 group I member 3 (Homo sapiens) (UniProt Q14994). Kind of assay: ATG_CAR_TRANS: Attagene TRANS-FACTORIAL HepG2 Assay for human Constitutive Androstane Receptor (CAR) (AID 2282969; active means hit-call score of the fitted dose curve at least 0.9, where 1 is the maximum;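 further: activators raise reporter mRNA above DMSO so AC50 marks induction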). The following applies: HepG2 Attagene TRANS-FACTORIAL CAR reporter. In a few lines: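 HepG2 cells transiently transfected with multiplexed GAL4-UAS reporter units expressing chimeric NR-Gal4 proteins; compound exposure 24 h. Reporter mRNA measured by RT-PCR, 6-FAM labelling, HpaI digestion and capillary electrophoresis; gain-of-signal fitted against DMSO baseline.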

Assay [11] concerns the target X-box-binding protein 1 (Homo sapiens) (UniProt P17861). Kind of assay: ATG_Xbp1_CIS: Attagene CIS-FACTORIAL HepG2 Assay for human X-box Binding Protein 1 (XBP1) (AID 2282972). The conditions noted are these: HepG2 XBP1 cis-element reporter, Attagene multiplex; actives raise or lower the signal. In a few lines: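 HepG2 cells transiently transfected with multiple cis-element reporter units report endogenous TF activity; 24 h exposure, then reporter mRNA measured by RT-PCR, 6-FAM labelling, HpaI digestion and capillary electrophoresis. Bidirectional fitting versus DMSO.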

Assay [12] addresses Glucocorticoid receptor (Homo sapiens) (UniProt P04150). As to the kind of experiment: ATG_GR_TRANS: Attagene TRANS-FACTORIAL HepG2 Assay for human Glucocorticoid Receptor (GR) (AID 2282978; active means hit-call score of the fitted dose curve at least 0.9, where 1 is the maximum;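 further: activators score as hits since higher reporter transcript over DMSO is fitted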). The conditions noted are these: HepG2 Attagene TRANS GR reporter, mRNA transcription. In a few lines: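 HepG2 cells transiently transfected with GAL4-UAS reporter units and exogenous GR-Gal4 chimera, dosed 24 h. Reporter mRNA by RT-PCR, FAM labeling, HpaI digest and capillary electrophoresis; gain-of-signal fit versus DMSO.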

Assay [13] addresses Bile acid receptor (Homo sapiens) (UniProt Q96RI1). As to the kind of experiment: ATG_FXR_TRANS: Attagene TRANS-FACTORIAL HepG2 Assay for Farnesoid X Receptor (FXR) (AID 2282979; active means hit-call score of the fitted dose curve at least 0.9, where 1 is the maximum;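 further: hits raise reporter mRNA above DMSO so AC50 marks FXR activation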). The conditions noted are these: HepG2 Attagene TRANS FXR-GAL4 reporter transcription. The method, boiled down: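 Read-out: fluorescent reporter transcripts quantified by capillary electrophoresis after RT-PCR of total RNA. Source cells were HepG2 transiently carrying chimeric NR-GAL4 plus GAL4-UAS reporter units, dosed 24 h. Activity fitted upward relative to DMSO baseline.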

Assay [14] in a line: ATG_Sox_CIS: Attagene CIS-FACTORIAL HepG2 Assay for human SRY-box transcription factor (SOX) (AID 2282960). The following applies: HepG2 Attagene cis-factorial SOX reporter, mRNA; actives raise or lower the signal. The method, boiled down: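 HepG2 cells transiently transfected with multiple cis-regulated reporter units, then dosed for 24 h. Reporter mRNA quantified by RT-PCR, fluorescent labelling, HpaI digestion and capillary electrophoresis; bidirectional fit versus DMSO.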

A short description of assay [15]: ATG_GAL4_TRANS: Attagene TRANS-FACTORIAL HepG2 Assay for GAL4 (Internal Marker) (AID 2282976; active means hit-call score of the fitted dose curve at least 0.9, where 1 is the maximum). The conditions noted are these: HepG2 Attagene TRANS GAL4 internal marker reporter. The method, boiled down:
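RT-PCR/capillary electrophoresis readout of reporter mRNA. HepG2, transient MRTU transfection (GAL4-UAS reporters), 24 h compound exposure. Background-control endpoint, positive direction vs DMSO baseline.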

Assay [16] addresses Estrogen receptor (Homo sapiens) (UniProt P03372). Kind of assay: ATG_ERa_TRANS: Attagene TRANS-FACTORIAL HepG2 Assay for human Estrogen Receptor alpha (ERa) (AID 2282970; active means hit-call score of the fitted dose curve at least 0.9, where 1 is the maximum). The following applies: HepG2 Attagene TRANS ERa GAL4 reporter, mRNA. In a few lines: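 After 24 h of compound treatment, RNA from HepG2 cells bearing transfected GAL4-UAS reporter constructs is converted to cDNA, amplified and fluorescently labelled. Capillary electrophoresis resolves the ERa-linked reporter; DMSO serves as negative control.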

Assay [17] has as its target Steroid hormone receptor ERR1 (Homo sapiens) (UniProt P11474). As to the kind of experiment: ATG_ERRa_TRANS: Attagene TRANS-FACTORIAL HepG2 Assay for human Estrogen-Related Receptor alpha (ERRa) (AID 2282971; active means hit-call score of the fitted dose curve at least 0.9, where 1 is the maximum). The conditions noted are these: HepG2 Attagene TRANS reporter, ERRa transactivation. In a few lines: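 Transfected HepG2, 24 h dosing, ERRa-Gal4 chimera driving GAL4-UAS reporter. Readout: reporter mRNA via RT-PCR plus capillary electrophoresis (fluorescence). Positive direction vs DMSO control.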

Assay [18] is described as follows: ATG_M_19_TRANS: Attagene TRANS-FACTORIAL HepG2 Assay for M19 Transcription Factor (Internal Marker) (AID 2282974; active means hit-call score of the fitted dose curve at least 0.9, where 1 is the maximum). The following applies: HepG2 Attagene TRANS-FACTORIAL M19 internal marker reporter. The method, boiled down: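 HepG2 transiently transfected with GAL4-UAS multiplex reporter constructs, exposed 24 h; reporter RNA quantified by RT-PCR, 6-FAM labeling, HpaI digestion and capillary electrophoresis; internal background marker fitted upward versus DMSO.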

Sequence of Nuclear receptor subfamily 1 group I member 3 (Homo sapiens) (Q14994 whole entry, looked up, the tested form may be a part): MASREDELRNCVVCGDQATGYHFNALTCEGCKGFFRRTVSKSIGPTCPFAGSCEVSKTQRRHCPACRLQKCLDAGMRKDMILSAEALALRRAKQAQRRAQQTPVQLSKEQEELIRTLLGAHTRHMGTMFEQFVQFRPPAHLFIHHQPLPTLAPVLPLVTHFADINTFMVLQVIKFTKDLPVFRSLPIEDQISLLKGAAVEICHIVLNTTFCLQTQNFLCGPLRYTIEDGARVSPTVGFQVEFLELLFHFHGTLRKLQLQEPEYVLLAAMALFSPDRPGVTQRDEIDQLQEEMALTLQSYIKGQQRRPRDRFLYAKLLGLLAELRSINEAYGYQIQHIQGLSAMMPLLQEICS
Sequence of Glucocorticoid receptor (Homo sapiens) (P04150 whole entry, looked up, the tested form may be a part): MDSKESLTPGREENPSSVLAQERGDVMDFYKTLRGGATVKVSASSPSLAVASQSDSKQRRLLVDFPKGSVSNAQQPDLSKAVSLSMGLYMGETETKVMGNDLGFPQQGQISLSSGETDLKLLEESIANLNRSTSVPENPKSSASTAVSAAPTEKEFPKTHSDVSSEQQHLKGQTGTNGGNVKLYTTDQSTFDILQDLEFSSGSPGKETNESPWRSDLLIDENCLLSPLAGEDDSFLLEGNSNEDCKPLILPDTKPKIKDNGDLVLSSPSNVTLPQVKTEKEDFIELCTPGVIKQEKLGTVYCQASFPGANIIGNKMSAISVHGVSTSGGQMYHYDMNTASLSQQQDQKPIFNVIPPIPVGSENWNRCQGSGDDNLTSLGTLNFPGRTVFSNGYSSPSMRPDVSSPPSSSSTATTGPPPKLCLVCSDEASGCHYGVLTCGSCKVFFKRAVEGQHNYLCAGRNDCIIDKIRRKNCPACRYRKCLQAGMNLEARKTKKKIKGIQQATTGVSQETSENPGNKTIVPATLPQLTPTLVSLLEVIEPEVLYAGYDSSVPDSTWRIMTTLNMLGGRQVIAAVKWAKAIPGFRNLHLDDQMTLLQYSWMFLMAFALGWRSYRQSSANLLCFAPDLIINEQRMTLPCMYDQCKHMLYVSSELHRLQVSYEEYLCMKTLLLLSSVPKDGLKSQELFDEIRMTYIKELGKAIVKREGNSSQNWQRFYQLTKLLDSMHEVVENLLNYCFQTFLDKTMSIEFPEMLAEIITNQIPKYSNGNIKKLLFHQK
Sequence of Transcription factor Sp1 (Homo sapiens) (P08047 whole entry, looked up): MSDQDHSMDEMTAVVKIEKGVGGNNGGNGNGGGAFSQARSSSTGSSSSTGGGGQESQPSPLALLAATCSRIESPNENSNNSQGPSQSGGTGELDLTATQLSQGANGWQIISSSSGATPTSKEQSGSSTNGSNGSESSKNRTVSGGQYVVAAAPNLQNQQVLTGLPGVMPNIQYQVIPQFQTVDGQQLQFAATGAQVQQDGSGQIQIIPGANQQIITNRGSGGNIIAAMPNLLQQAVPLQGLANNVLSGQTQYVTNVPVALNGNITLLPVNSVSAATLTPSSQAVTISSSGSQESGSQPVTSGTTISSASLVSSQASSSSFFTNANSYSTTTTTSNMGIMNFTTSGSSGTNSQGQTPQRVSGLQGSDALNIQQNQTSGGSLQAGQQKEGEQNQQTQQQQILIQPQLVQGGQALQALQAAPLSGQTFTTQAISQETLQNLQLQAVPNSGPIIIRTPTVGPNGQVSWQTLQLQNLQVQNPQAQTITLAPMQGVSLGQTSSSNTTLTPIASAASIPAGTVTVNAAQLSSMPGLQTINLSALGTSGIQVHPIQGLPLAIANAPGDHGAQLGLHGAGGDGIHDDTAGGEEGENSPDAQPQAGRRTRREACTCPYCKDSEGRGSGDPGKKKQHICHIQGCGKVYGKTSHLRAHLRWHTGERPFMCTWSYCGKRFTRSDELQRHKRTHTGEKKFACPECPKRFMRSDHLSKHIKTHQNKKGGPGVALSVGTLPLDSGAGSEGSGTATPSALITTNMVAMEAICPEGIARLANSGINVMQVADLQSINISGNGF
Sequence of Signal transducer and activator of transcription 3 (Homo sapiens) (P40763 whole entry, looked up): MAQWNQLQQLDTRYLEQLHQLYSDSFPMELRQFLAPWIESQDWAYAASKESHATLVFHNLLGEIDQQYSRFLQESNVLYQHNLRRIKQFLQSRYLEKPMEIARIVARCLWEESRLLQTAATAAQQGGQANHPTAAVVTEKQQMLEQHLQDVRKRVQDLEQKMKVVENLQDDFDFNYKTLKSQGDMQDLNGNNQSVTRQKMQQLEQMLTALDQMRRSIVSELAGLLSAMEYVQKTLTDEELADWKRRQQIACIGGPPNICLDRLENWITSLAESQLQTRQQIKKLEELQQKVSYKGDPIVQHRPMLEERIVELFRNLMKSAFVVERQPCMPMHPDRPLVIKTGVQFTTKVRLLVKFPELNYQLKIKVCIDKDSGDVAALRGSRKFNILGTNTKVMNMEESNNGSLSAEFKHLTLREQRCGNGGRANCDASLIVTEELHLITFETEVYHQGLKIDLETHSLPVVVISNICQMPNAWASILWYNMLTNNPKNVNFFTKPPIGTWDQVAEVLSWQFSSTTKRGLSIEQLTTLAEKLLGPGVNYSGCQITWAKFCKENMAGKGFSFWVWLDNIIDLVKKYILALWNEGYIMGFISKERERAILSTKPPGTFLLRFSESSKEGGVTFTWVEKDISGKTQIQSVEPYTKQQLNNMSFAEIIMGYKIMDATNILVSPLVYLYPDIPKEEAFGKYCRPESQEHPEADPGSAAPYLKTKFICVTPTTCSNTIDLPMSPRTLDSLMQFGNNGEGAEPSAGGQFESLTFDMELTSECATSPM
Sequence of X-box-binding protein 1 (Homo sapiens) (P17861 whole entry, looked up): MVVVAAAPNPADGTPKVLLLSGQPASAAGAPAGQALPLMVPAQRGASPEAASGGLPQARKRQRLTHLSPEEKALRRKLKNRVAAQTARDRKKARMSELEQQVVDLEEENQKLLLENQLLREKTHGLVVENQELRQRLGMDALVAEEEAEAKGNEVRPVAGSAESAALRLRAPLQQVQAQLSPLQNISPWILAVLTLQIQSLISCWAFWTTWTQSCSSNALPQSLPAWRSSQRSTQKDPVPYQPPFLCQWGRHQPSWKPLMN
Sequence of Bile acid receptor (Homo sapiens) (Q96RI1 whole entry, looked up, the tested form may be a part): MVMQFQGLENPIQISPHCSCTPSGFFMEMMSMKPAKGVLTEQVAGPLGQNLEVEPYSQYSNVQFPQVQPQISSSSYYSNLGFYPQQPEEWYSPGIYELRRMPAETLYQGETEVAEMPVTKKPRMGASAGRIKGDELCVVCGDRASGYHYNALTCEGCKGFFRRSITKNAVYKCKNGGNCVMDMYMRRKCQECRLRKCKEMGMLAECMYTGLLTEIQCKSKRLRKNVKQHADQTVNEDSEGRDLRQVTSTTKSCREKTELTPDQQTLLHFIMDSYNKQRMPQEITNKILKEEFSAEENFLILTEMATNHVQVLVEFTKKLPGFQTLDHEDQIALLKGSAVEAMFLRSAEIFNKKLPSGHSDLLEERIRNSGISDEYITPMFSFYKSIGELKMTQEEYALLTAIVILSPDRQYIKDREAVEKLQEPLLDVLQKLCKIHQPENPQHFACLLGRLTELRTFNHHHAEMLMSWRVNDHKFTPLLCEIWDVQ
Sequence of Estrogen receptor (Homo sapiens) (P03372 whole entry, looked up, the tested form may be a part): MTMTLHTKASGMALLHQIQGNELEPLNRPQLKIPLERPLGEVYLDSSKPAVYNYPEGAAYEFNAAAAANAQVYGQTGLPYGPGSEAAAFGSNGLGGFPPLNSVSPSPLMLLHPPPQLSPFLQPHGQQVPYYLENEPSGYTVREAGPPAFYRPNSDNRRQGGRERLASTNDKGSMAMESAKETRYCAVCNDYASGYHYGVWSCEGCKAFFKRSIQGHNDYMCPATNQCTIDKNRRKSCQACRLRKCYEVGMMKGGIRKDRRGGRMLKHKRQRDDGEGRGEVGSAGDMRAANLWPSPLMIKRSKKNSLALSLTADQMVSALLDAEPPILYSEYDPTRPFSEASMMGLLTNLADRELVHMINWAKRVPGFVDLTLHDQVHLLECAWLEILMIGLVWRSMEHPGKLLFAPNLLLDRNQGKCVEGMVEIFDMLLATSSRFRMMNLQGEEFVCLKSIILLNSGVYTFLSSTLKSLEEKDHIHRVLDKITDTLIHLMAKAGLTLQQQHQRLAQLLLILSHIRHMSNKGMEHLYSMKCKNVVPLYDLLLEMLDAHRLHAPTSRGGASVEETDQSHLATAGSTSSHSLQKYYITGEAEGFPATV
Sequence of Steroid hormone receptor ERR1 (Homo sapiens) (P11474 whole entry, looked up, the tested form may be a part): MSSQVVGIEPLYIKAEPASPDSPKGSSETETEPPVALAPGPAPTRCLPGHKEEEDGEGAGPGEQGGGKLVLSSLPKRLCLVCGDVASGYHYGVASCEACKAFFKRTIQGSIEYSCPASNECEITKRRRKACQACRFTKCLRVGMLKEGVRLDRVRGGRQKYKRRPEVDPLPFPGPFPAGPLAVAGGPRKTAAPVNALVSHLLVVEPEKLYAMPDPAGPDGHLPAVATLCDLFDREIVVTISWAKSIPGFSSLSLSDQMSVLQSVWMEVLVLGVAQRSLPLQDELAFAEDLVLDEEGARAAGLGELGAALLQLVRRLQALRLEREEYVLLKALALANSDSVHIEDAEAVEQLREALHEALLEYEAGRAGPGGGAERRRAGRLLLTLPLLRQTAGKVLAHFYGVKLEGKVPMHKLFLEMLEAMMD

As for `NC(=O)c1ccc(N)nc1`, the outcome in assay [1], in assay [2], in [3], in [4], in assay [5] and in assay [6] was inactive. Besides, the result in [7], in assay [8], in assay [9], in assay [10], in assay [11] and in [12] was inactive. In assay [13], the outcome was inactive.
For `CCN(CCO)CCO`, the compound was classed as inactive in [1], in assay [14], in assay [2], in [3], in assay [4] and in [5]. For the same compound, the result in assay [7], in assay [8], in assay [9], in [11], in assay [15] and in [12] was inactive.
`CC(C)(C1CCC(O)CC1)C1CCC(O)CC1` (centres undefined): the result in [1], in [2], in assay [3], in [4], in assay [5] and in assay [6] was inactive. Further, the compound was classed as inactive in assay [7], in assay [8], in assay [9], in assay [10] and in assay [11]. In assay [16], the AC50 (usually the concentration giving half of the maximal activity seen) is 11.2 µM (active).
As to `CCOP(=S)(OCC)SCS(=O)(=O)C(C)(C)C`, the outcome in assay [1], in assay [14], in assay [2], in assay [3], in assay [4] and in assay [5] was inactive. In addition, the outcome in assay [7], in assay [8], in [10], in assay [11], in assay [15] and in assay [12] was inactive. For the same compound, the call in [13] was inactive.
On to `C=CCN=C=S`, for which the outcome in assay [1], in assay [14], in assay [2], in assay [3], in [4] and in [5] was inactive. Further, the call in assay [7], in [8], in [9], in [10], in assay [17] and in assay [11] was inactive. The outcome in [18] and in assay [15] was inactive.
